From PubChem BioAssay (NCATS)
Values without a mark were called inactive. Active and inactive are the calls of the source. The rule behind the calls is not given here.

Tested on: HIV-1 nucleocapsid protein NCp7 (binding to TG oligonucleotide)
Experiment: HIV Nucleocapsid (AID 346);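 note: potency is for inhibitors that block NC binding and lower polarization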
Conditions: HIV-1 NC / fluorescein-TGTGTGTG probe, fluorescence polarization
Procedure, shortened: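 Inhibition of nucleocapsid binding to single-stranded 5'-TGTGTGTG probe (10 nM) was measured by fluorescence polarization after 1 hr at room temperature with 100 nM protein under high-salt, zinc-containing, reducing conditions.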
Potency is the fitted concentration of half-maximal effect.

| SMILES | Potency |
| --- | --- |
| COc1ccc(C(=O)N2CCC3(CCCN(C)C3)CC2)cc1 | > 20 µM |
| COc1ccccc1-c1nccc(NCc2cnc(C)cn2)n1 | > 20 µM |
| CCNc1ncc2nc(-c3cc(F)cc(F)c3)c(=O)n(-c3ccc(OC)cc3)c2n1 | > 4 µM |
| CNc1ccnc(-c2ccccc2C)n1 | > 20 µM |
| COCCn1c(=O)c(-c2ccccc2)nc2cnc(N3CCOCC3)nc21 | > 20 µM |
| CCNc1ncc2nc(-c3ccccc3)c(=O)n(Cc3ccc(F)cc3)c2n1 | > 20 µM |
| O=C(c1cc(C(F)(F)F)cc(C(F)(F)F)c1)N1CCC2(CCCN(Cc3ccncc3)C2)CC1 | > 20 µM |
| N#Cc1ccc(CN2CCCC3(CCN(C(=O)c4ccncc4)CC3)C2)cc1 | > 20 µM |
| Cc1cnc(CNc2nc(-c3cccnc3)nc3ccccc23)cn1 | > 20 µM |
| COc1ccccc1-c1nccc(NCc2cccc(C)c2)n1 | > 20 µM |
| COc1ccc(NC(=O)N2CC[C@@]3(CCCN(C(=O)c4c(C)noc4C)C3)C2)cc1 | > 20 µM |
| Cc1noc(C)c1-c1cncnc1N(C)Cc1ccco1 | > 20 µM |
| O=c1c(-c2cccs2)nc2cnc(Nc3ccccc3)nc2n1C[C@H]1CCCO1 | 4.11 µM (active) |
| COc1ccc(-n2c(=O)c(-c3cccs3)nc3cncnc32)cc1 | > 20 µM |
| COc1ccc(-n2c(=O)c(-c3ccccc3)nc3cnc(N4CCOCC4)nc32)cc1 | > 20 µM |
| COc1ncc2nc(-c3ccc(F)cc3)c(=O)n(CCC#N)c2n1 | > 20 µM |
| Cc1ccccc1-c1nc(N(C)C)c2ccccc2n1 | > 20 µM |
| COc1ccc(NC(=O)N2CC[C@@]3(CCCN(C(=O)c4cc(C(F)(F)F)cc(C(F)(F)F)c4)C3)C2)cc1 | > 20 µM |
| COC(=O)N1CCC2(CCCN(C(c3ccccc3)c3ccccc3)C2)CC1 | > 20 µM |
| COc1ccc2[nH]cc(CCNc3ncnc4ccc(-c5c(C)noc5C)cc34)c2c1 | > 20 µM |

| SMILES | Potency |
| --- | --- |
| COCCNc1nc(-c2ccccc2OC)nc2ccccc12 | > 20 µM |
| COc1ccc(CNc2cc(-c3ccccc3OC)ncn2)c(OC)c1 | > 20 µM |
| CN(C)c1ccnc(-c2cccc(NS(C)(=O)=O)c2)n1 | > 20 µM |
| COc1ccc(Oc2ncc3nc(-c4ccc(OC)cc4)c(=O)n(CCC#N)c3n2)cc1 | > 20 µM |
| c1cncc(-c2ccc3ncnc(N4CCNCC4)c3c2)c1 | > 20 µM |
| COc1ccc(C(=O)N2CCC[C@@]3(CCN(Cc4ccccc4)C3)C2)cc1 | > 20 µM |
| COc1ccc(-c2nc3cnc(N4CCNCC4)nc3n(Cc3ccc(F)cc3)c2=O)cc1 | > 20 µM |
| CN(C)c1ncc2nc(-c3ccc(F)cc3)c(=O)n(C[C@H]3CCCO3)c2n1 | > 20 µM |
| N#Cc1cccc(-c2nccc(NCc3ccccc3)n2)c1 | > 20 µM |
| COCCn1c(=O)c(-c2cccc(C#N)c2)nc2cnc(Oc3ccc(OC)cc3)nc21 | > 20 µM |
| COCC(=O)N1CCC2(CC1)CCN(c1ccc(-c3ccccc3)cc1)CC2 | > 20 µM |
| COc1ccc(C(=O)N2CCC3(CC2)CN(c2ncccn2)C3)cc1 | > 20 µM |
| N#Cc1ccccc1-c1ccc2ncnc(NCc3cccnc3)c2c1 | > 20 µM |
| COc1cccc(-c2ccc3ncnc(NCCN4CCOCC4)c3c2)c1 | > 20 µM |
| COCCNc1ncnc2ccc(-c3c(C)noc3C)cc12 | > 20 µM |
| COc1ncc2nc(-c3cccs3)c(=O)n(-c3ccccc3)c2n1 | > 4 µM |
| CCNc1ncc2nc(C)c(=O)n(Cc3ccc(F)cc3)c2n1 | > 20 µM |
| COC(=O)N1CCC2(CCCN(C(=O)Nc3cccc(C#N)c3)C2)CC1 | > 20 µM |
| Cn1cccc1C(=O)N1CCC[C@@]2(CCN(Cc3nccs3)C2)C1 | > 20 µM |
| CCNc1ncc2nc(-c3ccc(F)cc3)c(=O)n(C)c2n1 | > 20 µM |
